Source: PubChem BioAssay (National Center for Advancing Translational Sciences (NCATS))
A selection: hits, their analogues and other compounds. The true share with any hit is near 1.8%.
GLP-1R inv ag: inverse agonists of human GLP-1 receptor | P43220 | HEK293 GLP-1R CRE-luciferase, luminescence, 24 h; GLP-1R form is constitutively active | Potency, µM (doses to about 38.3 µM), usual class: inhibitors | 410,000 tested, 1.6% active | AID 624417; also: nearly all actives have a fitted effect of over 55% in size
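Luminescence readout: a drop in cAMP-driven luciferase signal flags inverse agonism at a constitutively active GLP-1R stably expressed in HEK293. Compound exposure lasted 24 hr at 37 deg C, 5% CO2.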
KAT2A inh: inhibitors of human GCN5L2 histone acetyltransferase; Q92830; GCN5L2 HAT assay, ThioGlo1 CoA-SH fluorescence; AID 504327; 390,000 tested, 0.21% active; Potency, µM (series often up to 58.9 µM), actives largely listed as inhibitors
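Preincubate 20nM GCN5L2 with compound 15 min, RT → add 50uM ThioGlo1 + 75uM H3(1-25) + 70uM acetyl-CoA → read fluorescence 0 and 20 min. Primary qHTS; fluorescent artifacts likely.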
RGS4 inhibitor: human RGS4 inhibition; Potency, µM (highest dose often 114 µM), actives largely listed as inhibitors; Transcreener GDP fluorescence polarization, RGS4-accelerated GTP hydrolysis; AID 504845; P49798; 390,000 tested, 0.039% active; also: nearly all actives have a fitted effect of over 75% in size
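MLSMR compounds (23 nl, pin-transferred) preincubated 10 min at room temperature with a 500nM (2x) first reagent, then RGS4 at 900nM (2x) plus Transcreener GDP mix added; fluorescence polarization (620/688 nm) read before and after 90 min at 30 °C.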
PTHR1 agonist: activates the human parathyroid hormone receptor PTHR1 | Q03431 | HEK293 GP2 PTHR1 cells, GloSensor cAMP luminescence, 1 h | Potency, µM (series often up to 115 µM), most hits filed as activators | 410,000 tested, 0.075% active; also: nearly all actives have a fitted effect of over 55% in size
Target sequence (Q03431 whole entry, looked up): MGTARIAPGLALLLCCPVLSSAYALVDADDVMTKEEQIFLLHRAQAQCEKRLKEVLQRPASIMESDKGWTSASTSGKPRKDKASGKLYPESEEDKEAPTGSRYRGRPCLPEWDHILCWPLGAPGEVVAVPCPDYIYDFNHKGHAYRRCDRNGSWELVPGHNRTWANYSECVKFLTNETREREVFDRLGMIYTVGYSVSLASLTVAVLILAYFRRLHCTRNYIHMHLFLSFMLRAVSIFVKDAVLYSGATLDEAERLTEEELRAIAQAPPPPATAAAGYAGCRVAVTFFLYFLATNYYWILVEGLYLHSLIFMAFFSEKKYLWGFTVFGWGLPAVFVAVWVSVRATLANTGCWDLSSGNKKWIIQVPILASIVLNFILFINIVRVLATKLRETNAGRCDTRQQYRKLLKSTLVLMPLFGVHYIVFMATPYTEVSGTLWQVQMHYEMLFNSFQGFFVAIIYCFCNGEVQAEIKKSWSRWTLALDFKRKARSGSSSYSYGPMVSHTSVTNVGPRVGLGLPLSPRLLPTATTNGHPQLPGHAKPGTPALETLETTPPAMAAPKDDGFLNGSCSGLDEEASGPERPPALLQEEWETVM
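HEK-293-derived GP2 cells expressing PTHR1 and a GloSensor cAMP reporter, 3,000/well, plated overnight, given luciferin plus IBMX (each 0.5 mM as added) for 1 h at 37 °C, then compound for 1 h at 37 °C. Luminescence was read after 15 min at room temperature.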
GLP1R cytotox: cytotoxic in the GLP-1 receptor inverse agonist counter-screen. Potency, µM (top dose mostly 38.3 µM), usual class: inhibitors. HEK293 cAMP-luciferase reporter cells, luminescence, 24 h. 410,000 tested, 0.13% active;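 also: loss of luciferase light is scored as toxicity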
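To flag toxic compounds, the library was rerun on cells for 24 hr at 37 deg C and 5% CO2. Viability-linked luminescence was captured 12 min after adding luciferase detection reagent.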
GLP-1R agonist: activates the human GLP-1 receptor. P43220. HEK293 GLP-1R CRE-luciferase, luminescence, 4-6 h; cells express a hypersensitive GLP-1R form. Potency, µM (top dose mostly 45.6 µM), usual class: activators. 380,000 tested, 0.007% active
Hits are given with their value; . = inactive; ? = inconclusive; / = no result shown. Calls follow the shape of the dose curve; as a rule, active = well fitted curve in the direction sought with a large enough effect; inconclusive = small, poorly fitted or top-dose-only effect, or another doubt; inactive = no such curve, though single readings can be large; an effect the other way counts as inactive or inconclusive.

SMILES	GLP-1R inv ag	KAT2A inh	RGS4 inhibitor	PTHR1 agonist	GLP1R cytotox	GLP-1R agonist
OCc1ccc(O)c2ncccc12	10µM	.	.	.	?	.
CCCCNS(=O)(=O)c1ccc(NC(=O)C(Sc2ccccc2)c2ccccc2)cc1 (stereo not given)	4.5µM	.	.	.	.	.
Cc1cc(OCC(=O)Nc2ccccc2N2CCCC2)ccc1C(C)C	11µM	.	.	.	.	.
NC(=O)c1ccc[n+]([C@@H]2OC(COP(=O)([O-])OP(=O)(O)OCC3OC(n4cnc5c(N)ncnc54)C(O)C3O)C(O)C2O)c1 (stereo not given in full)	/	.	/	/	/	/
COc1ccc(-c2cn3c(C)c(C(=O)N4CCCc5ccccc54)sc3n2)cc1	8.9µM	/	.	.	.	.
CCN(CC)c1ccc2cc(S(=O)(=O)c3ccc(Cl)cc3)c(=O)oc2c1	10µM	.	.	.	.	.
CC(C)OC(=O)c1c2nc3ccccc3nc2n2c1[nH]c(=O)c1ccccc12	/	.	/	/	/	/
COc1ccccc1NC(=O)C1=C(C)Nc2c(C(=O)Nc3cccc(C)c3)cnn2C1c1ccccc1C (stereo not given)	?	28µM	.	.	.	/
CCc1cccc(NC(=O)CC2Oc3ccc(C)cc3NC2=O)c1 (stereo not given)	.	.	.	.	.	/
C=C(C)COc1ccc(-c2[nH]ncc2Oc2cccc(OC)c2)c(O)c1	10µM	.	.	.	?	.
CCOC(=O)c1ccc(S(=O)(=O)N2CCN(C)CC2)cc1	.	3.5µM	.	.	.	.
S=C1SCN(Cc2ccccc2)CN1Cc1ccccc1	?	?	.	.	?	.
COc1cccc(NCc2cc(=O)oc3cc(C)c(C(C)C)cc23)c1	11µM	.	.	.	.	.
C[C@H]1c2cccc(O)c2C(O)=C2C(=O)[C@]3(O)C(O)=C(C(N)=O)C(=O)[C@@H](N(C)C)C3[C@@H](O)C21 (stereo not given in full)	.	.	.	.	.	.
COc1ccc(CNC(=O)Cn2ccc3cc(S(=O)(=O)N4CCCCCC4)ccc32)cc1OC	.	.	.	.	.	/
CCSc1ncc(Cl)c(C(=O)N(Cc2ccccc2)c2ccc(OC)cc2)n1	5.6µM	.	.	.	.	/
CC1(C)Cc2c(cnn2-c2ccccc2)-c2c1c1ccccc1n2CC(O)CBr (stereo not given)	7.1µM	.	.	.	.	.
Cc1ccc(C2(C)NC(=O)N(CC(=O)Nc3ccc(Cl)c(S(=O)(=O)N4CCCCC4)c3)C2=O)cc1 (stereo not given)	10µM	.	.	.	.	.
O=C(O)c1cccc(CN2C(=O)SC(Nc3cccc4ccccc34)C2=O)c1 (stereo not given)	.	14.1µM	.	.	.	.
COc1ccccc1-c1sc2ccccc2c1-c1ccc2c(c1)OCO2	10µM	.	.	.	.	.
CCCCN(Cc1ccccc1)c1ncnc2nc[nH]c12	?	.	.	.	.	.
CCCn1c(COc2ccccc2OC)nc2ccccc21	10µM	.	.	.	.	.
CC1CCCC(C)N1C(=O)CSc1nc2c(c(=O)n(C)c(=O)n2C)n1C (stereo not given)	.	.	.	.	.	.
COc1ccc(NC(=O)CCCSc2nc(-c3ccco3)cc(C(F)(F)F)n2)cc1OC	11µM	.	.	.	.	.
CCOC(=O)C1=C(NC(=S)NC(=O)c2ccccc2)c2ccccc2CC1C(C)C (stereo not given)	3.16µM	.	.	.	?	.
SMILES	GLP-1R inv ag	KAT2A inh	RGS4 inhibitor	PTHR1 agonist	GLP1R cytotox	GLP-1R agonist
CC(C)(C)NC(=O)CSc1nnc(-c2ccccc2)c(-c2ccccc2)n1	8.9µM	.	.	.	.	.
CC(C)(C)OC(=O)N[C@H](C(=O)OC(C)(C)C)c1ccc2ccccc2c1	.	.	.	.	.	.
CCCc1cc(=O)[nH]c(SCC(=O)N2CCCCCC2)n1	.	.	.	.	.	.
[O][C@H]1[C@@H](O)[C@@H](CO)O[C@@H](O[C@@H]2[C@@H]3OC[C@H]2O[C@H](O[C@@H]2[C@@H](O)[C@H](C[C@@H]4[C@@H]5OC[C@H]4O[CH][C@@H]5O)O[C@H](CO)[C@@H]2OS(=O)(=O)O)[C@@H]3OS(=O)(=O)O)[C@@H]1O	/	.	/	/	/	/
CNS(=O)(=O)c1cc(Nc2ncnc3sccc23)ccc1C	.	.	.	.	.	.
Cc1cccc(Cn2c(-c3cccc(Br)c3)nc3ccccc32)c1	10µM	.	.	.	.	/
C=CCc1ccccc1OCC(O)CN1CCN(c2ccccc2F)CC1 (stereo not given)	10µM	.	.	.	.	.
COc1ccc(C(CNC(=O)CCNS(=O)(=O)c2ccc(Br)cc2)N2CCCC2)cc1 (stereo not given)	?	.	.	.	.	.
Cc1nc(-c2ccc(S(=O)(=O)NCc3ccc(OC(C)C)cc3)cc2)co1	.	.	.	.	.	.
Cc1cc(=O)n(CC(=O)NC(C)c2ccccc2)c2c1c(C)nn2C (stereo not given)	.	.	.	.	.	/
CC(C)NC(=S)NN(c1ccccc1)c1ccccc1	11µM	.	.	.	.	.
COc1cccc(NC(=O)CN(C)C(=O)CC2CCCCC2)c1	.	.	?	.	.	.
CCCNC(=S)NC1CC2CCCC(C1)N2Cc1ccccc1OC (stereo not given)	.	/	/	.	.	.
COc1ccc(/C=C/C(=O)Nc2ccc3nc4c(c(Nc5ccccc5OC)c3c2)CCCC4)cc1	8.91µM	.	.	.	?	/
CSc1ccc(CCNC(=O)C2CCCN(S(=O)(=O)N(C)c3ccc(F)cc3)C2)cc1 (stereo not given)	?	.	.	.	.	/
CCO[C@H]1OC(C(=O)N2CCN(Cc3ccccc3)CC2)=C[C@@H](C2CCCCC2)[C@@H]1CCCO	?	.	.	.	.	.
CCCN(CCC)S(=O)(=O)c1ccc(Cl)c([N+](=O)[O-])c1	?	.	.	.	12.6µM	.
COc1ccc(C(O)(C(=O)NNc2ccc(C)cc2)c2cccs2)cc1 (stereo not given)	2.5µM	.	.	.	.	.
COC(=O)c1c(NC(=O)c2ccco2)sc(C)c1C	.	.	.	.	.	.
COc1cc(CN2CCCC(C(=O)c3ccc4c5c(cccc35)CC4)C2)cc(OC)c1O (stereo not given)	11µM	.	?	.	.	.
O=S1(=O)c2ccccc2OC(COCc2ccccc2)CN1Cc1ccccc1 (stereo not given)	?	.	.	.	.	.
